# A selection: hits, their analogues and other compounds. The true share with any hit is near 2.8%.
# Pol kappa inh = blocks human DNA polymerase kappa activity | Q9UBT6 | purified Pol kappa, fluorescent DNA synthesis assay, 10 min | Potency, µM (titrated, usually from 107 µM), without a hit: at the top dose activity, negative = inhibition, most hits filed as inhibitors | 0.53% of 400,000 active | AID 588579; note: potency is the fitted concentration of half-maximal effect; % is set by controls: 0 for no effect and ±100 for the full control effect
#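 50 nM final substrate added after 15 min RT preincubation of 10 nM Pol kappa with compound; fluorescence read at 0 and 10 min.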
# Pol beta inh-1 = inhibitors of human DNA polymerase beta; Pol beta primer extension/strand displacement, fluorescence kinetic; 1.3% of 340,000 active; AID 485314; Potency, µM (series often up to 114 µM), inactives show at the top dose activity change, negative = inhibition, actives largely listed as inhibitors; note: potency is the fitted concentration of half-maximal effect; % is set by controls: 0 for no effect and ±100 for the full control effect
#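 Reaction started by 50 nM substrate onto compound-treated Pol beta (10 nM, 15 min preincubation, room temperature); plates read at 0 min and 10 min. Normalized concentration-effect data fitted by four-parameter Hill equation.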
# PI4K2A block = inhibitors of human PI4K2A; Q9BTU6; purified PI4K2A, ADP-Glo luminescence, 1 h; active compounds read low; activity change, negative = inhibition, % at 76.9 µM; 0.13% of 420,000 active; AID 1346378; in the data active = activity change below about -50%; inconclusive = mostly about -30% to -49%;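 note: -100% = wells without enzyme as full effect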
# Target sequence (Q9BTU6 whole entry, looked up): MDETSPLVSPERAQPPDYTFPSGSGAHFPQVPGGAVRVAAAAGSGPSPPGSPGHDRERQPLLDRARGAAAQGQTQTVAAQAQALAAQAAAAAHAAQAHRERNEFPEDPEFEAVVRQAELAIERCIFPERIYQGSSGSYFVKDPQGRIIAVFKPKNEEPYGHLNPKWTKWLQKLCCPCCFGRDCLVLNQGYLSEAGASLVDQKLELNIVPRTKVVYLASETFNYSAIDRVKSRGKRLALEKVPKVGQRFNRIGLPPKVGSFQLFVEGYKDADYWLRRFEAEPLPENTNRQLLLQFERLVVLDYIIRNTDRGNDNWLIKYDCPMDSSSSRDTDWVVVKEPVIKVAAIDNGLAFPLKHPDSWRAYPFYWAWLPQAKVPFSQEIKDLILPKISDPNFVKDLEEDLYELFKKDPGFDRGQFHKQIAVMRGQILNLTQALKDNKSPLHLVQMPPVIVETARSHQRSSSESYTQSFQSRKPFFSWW
#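 In this quantitative HTS, ADP production by PI4K2A was quantified luminescently after 1 h at ambient temperature; 100 microM adenosine served as plate-quality control.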
# Pol eta inh-1 = DNA polymerase eta (human) inhibition | Potency, µM (top dose mostly 114 µM), without a hit: at the highest dose activity change, negative = inhibition, hits mostly inhibitors | Q9Y253 | recombinant Pol eta, fluorescent DNA replication assay | 1.2% of 390,000 active; note: potency is the fitted concentration of half-maximal effect; % is set by controls: 0 for no effect and ±100 for the full control effect
#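 Pol eta at 10 nM preincubated with compounds 15 min at room temperature; reaction started with fluorescent substrate (50 nM final) and read kinetically at 0 and 10 min.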
# POLI inh = DNA polymerase iota (human) inhibition. Q9UNA4. AID 588590. 1% of 390,000 active. Potency, µM (series often up to 115 µM), without a hit: at the highest dose activity, negative = inhibition, usual class: inhibitors. Pol iota fluorescent replication assay, 10 min; note: potency is the fitted concentration of half-maximal effect
#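 Fluorescent replication assay read twice, at 0 min and 10 min after adding 50 nM (final) substrate. Enzyme (10 nM) and compounds were first incubated 15 min at room temperature; enzyme-free buffer wells were negative controls.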
# PI5P4K alpha inh = PI5P4K alpha (human) kinase inhibition; PI5P4Kalpha enzyme, ADP-Glo luminescence, 60 min; active compounds read low; max response, %; AID 652105; 1.2% of 330,000 active; P48426; active = max response of -50% or lower; inconclusive = between -30% and -50%; inactive = -30% or higher; note: value at the top dose of about 77 µM; % is set by controls: 0 for no effect and ±100 for the full control effect
#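 Enzyme plus substrate dispensed, test compounds pinned in, then ATP (5 microM final) added. After 60 min at RT, ADP-Glo reagent 1 for 45 min and reagent 2 for 30 min preceded luminescence imaging.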
# Pol beta inh-2 = Inhibitors of human DNA polymerase beta, hit validation. shares compounds with Pol beta inh-1. Pol beta primer extension/strand displacement, fluorescence kinetic. Potency, µM, hits mostly inhibitors. 87% of 250 active; calls by dose curve; note: potency is the fitted concentration of half-maximal effect
# Klenow inh = Klenow polymerase inhibition, pol beta selectivity check; shares compounds with Pol beta inh-1; Klenow exo- polymerase counter-screen, fluorescent DNA substrate; activity change, negative = inhibition, % at 57.1 µM; 250 tested, under 10 active
# HIV RT counter = HIV-1 RT inhibition, pol beta selectivity check; 250 tested, under 10 active; AID 540301; activity % (negative = inhibition, positive = activation), % at 57.1 µM; HIV-1 RT polymerase activity, counter-screen; shares compounds with Pol beta inh-1
# POLB inh gel = validation of human DNA polymerase beta inhibitors | shares compounds with Pol beta inh-1 | inhibition, % at 10 µM | radiolabeled primer extension gel assay, phosphorimager | AID 540325 | 91% of 110 active;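 active = inhibition at 10 µM of 30% or more; inconclusive = no clear call, values can overlap the other calls; inactive = inhibition at 10 µM under 30%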
# TbPGK inh = blocks T. brucei phosphoglycerate kinase; shares compounds with Pol kappa inh; TbPGK coupled GAPDH assay, Kinase-Glo luminescence; Potency, µM (doses to about 57.5 µM), for inactives: at the top dose activity change, negative = inhibition, actives largely listed as inhibitors; 79% of 500 active; AID 686980; note: potency is the fitted concentration of half-maximal effect; % is set by controls: 0 for no effect and ±100 for the full control effect; nearly all actives have a fitted effect of over 65% in size
# Pol iota confirm = Confirm cherry-picked inhibitors of human polymerase iota. shares compounds with Pol kappa inh. 77% of 1,500 active. Potency, µM, usual class: inhibitors. Pol iota primer extension, TAMRA/BHQ fluorescence; note: potency is the fitted concentration of half-maximal effect
# Pol eta inh-2 = confirmation of human DNA polymerase eta inhibitors. shares compounds with Pol eta inh-1. 64% of 2,600 active. Pol eta primer extension, TAMRA/BHQ fluorescence, 10 min. AID 720502. Potency, µM, most hits filed as inhibitors; note: potency is the fitted concentration of half-maximal effect
# * hit, by the source's call; u = inconclusive; x = no result given; [ ] = remark or other dose. Unless noted, calls come from the whole dose curve; as a rule, active = well fitted curve in the direction sought with a large enough effect; inconclusive = small, poorly fitted or top-dose-only effect, or another doubt; inactive = no such curve, though single readings can be large; an effect the other way counts as inactive or inconclusive.
SMILES,Pol kappa inh,Pol beta inh-1,PI4K2A block,Pol eta inh-1,POLI inh,PI5P4K alpha inh,Pol beta inh-2,Klenow inh,HIV RT counter,Pol iota confirm,others
COCCNc1nc(NCc2ccc(C)cc2C)c2sccc2n1,x,x,2.7,x,x,-1.2,x,x,x,x,
CCOC(=O)C1=C(C)OC(=Cc2ccccc2)C1=O,x,x,-6.6,-26.5%,x,0.2,x,x,x,x,
Cc1cccc(N2CCN(C(=O)c3cc(S(=O)(=O)N(C)C)ccc3Cl)CC2)c1C,x,x,0.7,x,x,x,x,x,x,x,
Cc1ccc(O)c(C(=O)c2cnn(C(=O)COc3ccc(Cl)cc3)c2)c1,-2.7%,5.62µM*,0.3,u,14.2%,-17.8,14.1*,-12.7,16.4,x,
CCCCCn1c(N)c(-c2nc3ccccc3o2)c2c([N+](=O)[O-])nn(C)c(=O)c21,-12.3%,1.41µM*,-5.4,u,-1.9%,-2.9,11.2*,-14.0,7.8,x,
Cc1ccc(S(=O)(=O)Cc2ccc(C(=O)N3CCc4ccccc4C3)o2)cc1,56.2µM*,15.8µM*,-13.0,20µM*,u,u,35.5*,-10.1,3.5,42.3*,Pol eta inh-2=47.8*
CCOC(=O)[C@@]12CCCC=C1N(CCc1ccc(Cl)cc1)C(=O)[C@H]2CC(=O)N1CCCC1,x,x,-16.5,x,x,x,x,x,x,x,
COc1ccccc1CCNC(=O)C1CCN(c2nnc(C)c3c(C)n(-c4ccc(C)cc4)nc23)CC1,10.3%,-26.7%,-2.8,-4.7%,15.2%,1.0,x,x,x,x,
NCCNC(=O)c1ccc(Cl)cn1,-3.3%[19.4 µM],x,1.9,x,x,x,x,x,x,x,
COC(=O)c1c(NS(=O)(=O)Cc2ccccc2)sc2c1CCCC2,-3.0%,20.7%,-1.6,8.8%,-9.4%,x,x,x,x,x,
CCOc1ccc(NC(=O)/C(C#N)=C/c2cn(CC(=O)O)c3ccccc23)cc1,-16.7%,-9.1%,-4.2,-18.3%,98.8%,-12.6,x,x,x,x,
O=C(/C=C\c1ccco1)c1ccc(NC(=O)c2ccco2)cc1,u,10µM*,1.1,u,35.5µM*,-56.4*,35.5*,-24.4,15.5,67*,POLB inh gel=77.8*;Pol eta inh-2=u
O=C(/C=C/c1ccccc1Cl)Nc1ccc2c(c1)C(=O)NC2=O,u,8.91µM*,-19.1,u,u,-25.7,14.1*,-2.9,23.5,u,
CCCCCCc1cc2cc(-c3nnc(-c4ccccc4OC)o3)c(=O)oc2cc1O,20µM*,14.1µM*,-3.3,8.91µM*,u,-87.7*,7.08*,-20.8,9.3,x,TbPGK inh=10.3µM*

# From PubChem BioAssay
